Source: PubChem (several laboratories)
PriA SSB inh: blocks PriA binding to SSB C-terminal tail; AID 1272365; inhibition, % at 33 µM; AlphaScreen SSBct-PriA binding, biotinylated peptide; 0.6% of 430,000 active; in the data active means inhibition mostly above about 37%, no sharp cut-off; inactive means mostly below about 20%;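 further: plate controls were negative control peptide for no effect and reference peptide for full effect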
CCHFV vOTU inh: CCHFV vOTU protease inhibition. Pep-AMC fluorescence. inhibition, % at 11.5 µM. 0.55% of 370,000 active; in the data active means inhibition above about 30%; further: 0% = vehicle wells with enzyme and 100% = no enzyme wells
PrPC surface inh: cell surface PrPC inhibition, primary TR-FRET screen; P04156; TR-FRET read-out; inhibition, % at 13.8 µM; 0.43% of 370,000 active; AID 720596; in the data active means inhibition above about 24%; further: 0% = median of the test wells and 100% = reference compound wells
DUSP3 inh: inhibitors of human VHR1 phosphatase (DUSP3) | P51452 | recombinant VHR phosphatase, pNPP absorbance | inhibition, % at 13.3 µM | 0.52% of 290,000 active | AID 1654; in the data active means inhibition above about 50%
Target sequence (P51452 whole entry, looked up): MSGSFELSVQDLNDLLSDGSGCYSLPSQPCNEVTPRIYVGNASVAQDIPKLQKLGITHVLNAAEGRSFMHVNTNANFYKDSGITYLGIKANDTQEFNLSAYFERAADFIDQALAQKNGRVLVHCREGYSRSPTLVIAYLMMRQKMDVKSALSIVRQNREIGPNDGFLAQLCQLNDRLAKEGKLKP
TcdB GH inh: blocks C. difficile toxin B glycohydrolase activity; TcdB glycohydrolase enzymatic assay, plate reader; inhibition, % at 9.99 µM; 0.24% of 350,000 active; AID 652162; in the data active means inhibition above about 10%
BH1578 lux ind: quorum light induction in luxS cqsA deficient V. cholerae; V. cholerae BH1578 lux reporter, luminescence, 6 h; activation, % at 18.7 µM; 0.16% of 350,000 active; AID 588436; in the data active means activation mostly above about 9.7%, no sharp cut-off
Starred values were filed as active, the others as inactive; i = inactive; nt = no result given. A selection: hits, their analogues and other compounds. The true share with any hit is near 1.5%.

SMILES | PriA SSB inh | CCHFV vOTU inh | PrPC surface inh | DUSP3 inh | TcdB GH inh | BH1578 lux ind
CCOc1ccc(NC(=O)CSc2ccc(NC(=O)C(C)C)nn2)cc1 | -2 | nt | nt | nt | nt | nt
CN(C)CC(C)(C)CNC(=O)C1CCN(CCCc2ccccc2)CC1 | -6 | 2 | -11 | 55* | 0 | 0
O=C(CSc1nc(-c2ccccc2)c(-c2ccccc2)[nH]1)NCc1ccco1 | 42* | -6 | 10 | 16 | nt | -1
CCOc1cccc(C=NN2C(=O)CSC2=S)c1O | 71* | nt | nt | nt | nt | nt
CC1=CC(=O)CC(=O)N1CC(=O)Nc1nc(-c2ccccn2)cs1 | 84* | nt | nt | nt | nt | nt
C=CCn1c(COc2cccc3cccnc23)nnc1SC/C=C/c1ccccc1 | -21 | nt | nt | nt | nt | nt
O=[N+]([O-])c1ccc(C=Nc2cccc3ccccc23)s1 | 53* | nt | nt | 12 | nt | 0
CC(C)c1nnc2c(=O)n(-c3ccc(F)cc3)ccn12 | -5 | nt | nt | nt | nt | nt
Cc1noc(-c2ccc(N3CCC(NC(=O)c4n[nH]c5c4CCCC5)C3)nc2)n1 (stereo not drawn) | 12 | nt | nt | nt | nt | nt
CCc1nnc(NN=Cc2ccccc2F)n1N | 3 | nt | nt | nt | nt | nt
Cc1ccn2c(Cc3ccccc3)c(-c3ccc(F)cc3)nc2c1 | nt | -3 | -4 | nt | 10* | 0
O=C1Nc2ccc(Br)cc2C1Cc1ccccc1F (stereo not drawn) | -1 | -7 | -1 | 12 | 28* | 0
CC(=O)NC(Cc1ccccc1)C(=O)Oc1ccc2ccccc2c1 (stereo not drawn) | -9 | 7 | -7 | nt | 10* | -1
CCn1nnnc1SCC(=O)c1cccc(OC)c1 | 10 | 0 | 9 | -8 | nt | 2
O=C([C@@H]1COCC(=O)N1Cc1cccs1)N1CCc2ccccc21 | 0 | nt | nt | nt | nt | nt
C=CCN1C(=O)C(C)(C)COc2ccc(NS(=O)(=O)c3ccc(OC)c(OC)c3)cc21 | -2 | nt | nt | nt | nt | nt
CCc1ccc(N(C(=O)CNC(=O)c2ccco2)C(C(=O)NCC2CCCO2)c2ccccc2)cc1 (stereo not drawn) | -19 | 9 | 3 | 22 | 1 | -1
COc1ccc(OC)c(NC(=O)Cn2c(C)nc(-c3ccccn3)cc2=O)c1 | -7 | nt | nt | nt | nt | nt
COc1cccc(OCC(=O)Nc2ccc3c(c2)C(=O)Nc2cc(Cl)ccc2O3)c1 | -4 | nt | nt | nt | nt | nt
C[C@H]1COC(=O)[C@@H](Cc2ccc(F)cc2)C/C=C\C[C@@H](CC(=O)NCCO)C(=O)N1 | -4 | 11 | 0 | nt | 1 | i
O=C(Nc1c[nH]c(=O)[nH]c1=O)c1cccc([N+](=O)[O-])c1 | -3 | 1 | -17 | 56* | 1 | 0
COc1c2ccc(C(=O)NCCCCc3ccccc3)cc2nn1C | -4 | -26 | 4 | -24 | 14* | 6
NC(=O)c1ccc(N=C2C(=O)Nc3ccc([N+](=O)[O-])cc32)cc1 | 5 | 116* | -8 | 27 | -2 | nt
Cc1ccccc1OC(C)C(=O)Nc1ccc2c(c1)OCO2 (stereo not drawn) | -10 | 3 | 3 | 18 | 0 | i
COc1ccc(NC(=O)c2ccc(N3C(=O)C4CC=C(Cl)CC4C3=O)cc2)cc1 (stereo not drawn) | -13 | -10 | -5 | 56* | -3 | -1
SMILES | PriA SSB inh | CCHFV vOTU inh | PrPC surface inh | DUSP3 inh | TcdB GH inh | BH1578 lux ind
COc1ccccc1CN(C)CC(=O)Nc1cccc(S(=O)(=O)N2CCCC2)c1 | -3 | -13 | 6 | nt | 1 | -13
CC(=O)c1cccc(-c2ccnc3c2CC(C(=O)NCc2ccccc2)O3)c1 (stereo not drawn) | nt | 3 | 3 | nt | 10* | 0
CC(=O)Nc1ccc2nc(NC(=O)c3ccc4c(c3)CCCC4)sc2c1 | -6 | nt | nt | nt | nt | nt
O=C(Nc1nnc(C2CCCO2)o1)c1cc2ccccc2o1 (stereo not drawn) | 21 | nt | nt | nt | nt | nt
Cc1ccc(OCCOCCN2CCCC2)c(Br)c1 | -18 | -8 | -3 | 59* | 0 | 0
O=C(NCCc1c[nH]c2ccccc12)c1csc(Nc2ccccc2)n1 | 28* | nt | nt | nt | nt | nt
O=C(O)CC1CSc2nc3c(cnn3-c3ccccc3)c(=O)n21 (stereo not drawn) | -4 | nt | nt | nt | nt | nt
COCCNC(=O)Cc1ccc(NC(=O)c2ccc(-c3ccsc3)cc2)cc1 | 5 | nt | nt | nt | nt | nt
Cn1c(=O)cc(OCCCC(=O)NCc2cccnc2)c2ccccc21 | -3 | -4 | -1 | 22 | 0 | 6
O=C(Nc1ccc(O)c(-c2nc3ccccc3s2)c1)c1cc(=O)c2ccccc2o1 | -2 | -1 | -8 | 53* | nt | 0
Cc1cc(C)cc(N(C(=O)c2csnn2)C(C(=O)NC2CCCCC2)c2cccnc2)c1 (stereo not drawn) | -2 | 3 | -1 | 53* | 1 | 0
CN1CCN(C(CNC(=O)NCCc2ccccc2)c2ccc3c(c2)CCN3C)CC1 (stereo not drawn) | 3 | nt | nt | nt | nt | nt
c1ccc(-c2csc(Nc3ncccn3)n2)nc1 | 70* | nt | nt | nt | nt | nt
C=CCN1CCN(C(=O)CSc2ccccc2)CC1 | -9 | -6 | -1 | 57* | 1 | 1
O=C(c1cc(-c2ccc(F)cc2)n[nH]1)N1CC(Oc2nccs2)C1 | -6 | nt | nt | nt | nt | nt
O=C(Nc1ccccc1Cc1nc(-c2ccncc2)no1)c1ccccc1Br | -21 | nt | nt | nt | nt | nt
O=c1cc(-c2ccccc2)[nH]n1-c1nc2ccccc2[nH]1 | 69* | 9 | -7 | 11 | nt | -1
CCc1nnc(NN=Cc2c(C)[nH]c3ccccc23)n1N | 31 | nt | nt | nt | nt | nt
Nc1ccc(N2CCOCC2)c2nonc12 | 12 | 109* | -18 | 30 | -5 | 0
CCCN1CCCc2cc(CCNC(=O)OCC)ccc21 | 71 | nt | nt | nt | nt | nt
COc1ccccc1-n1c(N)c(C(N)=O)sc1=S | -12 | -3 | -13 | 52* | nt | i
Cc1ccc(C(=O)N/C(=C\c2ccco2)C(=O)NCCCn2ccnc2)cc1C | 86* | 1 | 0 | 4 | 2 | i
CSc1ncccc1C(=O)N1CCN(S(=O)(=O)c2ccccc2)CC1 | 0 | 2 | -6 | 58* | 1 | 0
O=S(=O)(c1ccc(Cl)s1)N1CCN(c2nccn3nc4c(c23)CCCC4)CC1 | 3 | nt | nt | nt | nt | nt
CC(O)Cn1c(SCc2c(F)cccc2Cl)nc2ccsc2c1=O (stereo not drawn) | 13 | nt | nt | nt | nt | nt
SMILES | PriA SSB inh | CCHFV vOTU inh | PrPC surface inh | DUSP3 inh | TcdB GH inh | BH1578 lux ind
CN1CCN(CC(=O)Nc2cc(N(C)C)nc3ccccc23)CC1 | -4 | -23 | -6 | 21 | 13* | i
O=C1c2ccccc2C(=O)N1OCc1cccc(Cl)c1 | -2 | -3 | 8 | -28 | nt | i
COCCN(C(=O)CSc1nn(-c2ccc(F)cc2)c(=S)s1)c1c(N)n(CC(C)C)c(=O)[nH]c1=O | 3 | 5 | 11 | nt | 0 | -2
O=C(NCC(=O)N(c1ccccc1)C(C(=O)NC1CCCC1)c1cccnc1)c1cccs1 (stereo not drawn) | -6 | -4 | -1 | 53* | nt | 2
COc1ccc(-c2c(C#Cc3ccc(N(C)C)cc3)c3ccccc3n2C)cc1 | 78* | 2 | 0 | nt | 0 | 1
CN1CCOc2ccc(NC(=O)CSCc3ccccc3)cc2C1=O | -7 | nt | nt | nt | nt | nt
CN(C)c1ccc(N=Nc2ccccc2C(=O)OCC(=O)N2CCCC2)cc1 | 53* | 12 | -42 | 15 | nt | 0
